Screening data deposited in PubChem BioAssay by National Center for Advancing Translational Sciences (NCATS).
TDP1 cell noCPT = qHTS for Inhibitors of human tyrosyl-DNA phosphodiesterase 1 (TDP1): qHTS in cells in absence of CPT | DT40 Tdp1-/- hTDP1 cells, no CPT, ATP luminescence, 48 h | Potency, µM (series often up to 46.2 µM), usual class: inhibitors | 420,000 compounds, 15% hits | AID 686978, 2013; note: nearly all actives have a fitted effect of over 55% in size
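Readout: luminescence from CellTiter-Glo after 30 min in the dark at RT. Cells: DT40 Tdp1-/- with stable hTDP1, 400/well. Exposure: compounds alone, ≥48 hr, 37 °C.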
HT1080 IDH1KD tx = toxicity to HT-1080 IDH1 knockdown cells (counter line) | HT-1080 IDH1 knockdown viability, ATP luminescence, 48 h | AID 686971 | Potency, µM (series often up to 46.1 µM), actives largely listed as cytotoxic | 360,000 compounds, 2% hits
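CellTiter-Glo luminescence after 48 h compound exposure at 37 degrees C of IDH1-knockdown HT-1080 cells in 5% FBS RPMI. %Activity scaled between DMSO wells and cell-free media wells, with curves fitted and assigned curve classes.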
HT1080NT lethal = kills 2HG-producing HT-1080-NT fibrosarcoma cells; HT-1080-NT fibrosarcoma viability, CellTiter-Glo ATP luminescence, 48 h; Potency, µM (highest dose often 46.1 µM), hits mostly cytotoxic; 360,000 compounds, 1.6% hits;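 note: NT is the 2HG producing partner of a matched IDH1 knockdown line; nearly all actives have a fitted effect of over 55% in size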
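Luminescent CellTiter-Glo readout after 48 hours of compound exposure at 37 degrees C defined viability of HT-1080-NT cells. Activity was normalized to DMSO wells and cell-free media wells; concentration-response curves were fitted and assigned curve classes.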
TDP1 cell CPT = growth inhibition of DT40 Tdp1-/-;hTDP1 cells with camptothecin (screen for TDP1 inhibitors); chicken DT40 Tdp1-/-;hTDP1 cells + 20 nM CPT, ATP luminescence, 48 h; Potency, µM (titrated, usually from 46.2 µM), hits mostly inhibitors; 420,000 compounds, 12% hits; AID 686979; note: nearly all actives have a fitted effect of over 55% in size
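Chicken DT40 Tdp1-/- cells complemented with human TDP1, 400 cells/well, exposed to compounds plus 20 nM camptothecin for at least 48 h at 37 C; viability read as ATP content by CellTiter-Glo luminescence.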
IL1B secr inh = inflammasome signaling inhibition, IL-1 beta readout | THP-1 LPS/ATP IL-1B secretion, AlphaLISA, 16 h; hits give low values | activity change, % at 57.5 µM | 360,000 compounds, 4.7% hits; in the data active = activity change below about -50%; inconclusive = mostly about -30% to -49%
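THP-1 cells pretreated 1 hr with compounds (up to 57.5 uM final), then stimulated with LPS (250 ng/mL final) plus ATP (1.25 mM final); secreted IL-1B measured by AlphaLISA after 16 hr, decreased signal indicating inhibition.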
Numbers stand for hits; n = inactive; u = inconclusive; x = no result given; [ ] = another dose, or the depositor's remark. In the library only some 19% were active in any assay of this set; here they are far more common. Unless noted, calls come from the whole dose curve; as a rule, active = well fitted curve in the direction sought with a large enough effect; inconclusive = small, poorly fitted or top-dose-only effect, or another doubt; inactive = no such curve, though single readings can be large; an effect the other way counts as inactive or inconclusive.

SMILES | TDP1 cell noCPT | HT1080 IDH1KD tx | HT1080NT lethal | TDP1 cell CPT | IL1B secr inh
CCCCn1[nH]c(-c2ccccc2)cc1=O | 18.4µM | n | n | u | n
O=C(NC1CCCCC1)C(c1ccc2ncccc2c1)N(Cc1ccccc1)C(=O)c1ccc2c(c1)OCCO2 (stereo not given) | u | n[9.24 µM] | u | 13µM | -55
CCCCNC(=O)C1C(c2ccccc2)=Nc2ccccc2N1C(=O)c1ccc(C(F)(F)F)cc1 (stereo not given) | 15µM | u | u | u | n
O=C(NCc1ccccc1Cl)c1csc([C@@H]2C[C@H](O)[C@@H](CO)O2)n1 | n | u | n | n | n
COc1ccc(C2CC(c3cc(Br)ccc3F)n3nnnc3N2)cc1 (stereo not given) | u | n | n | u | u
N=c1oc2cc(O)ccc2cc1C(=O)Nc1ccc(Br)cc1 | u | u | u | u | -90
COC(=O)c1c(NC(C)=O)c2c3c(sc2n1Cc1cc(C)ccc1C)CCCC3 | n | x | x | n | x
COc1ccc(Nc2nc(-c3ccncc3)nc3ccccc23)cc1 | 10.3µM | n | n | 20.6µM | n
CC(C)c1ccccc1NC(=S)NC(C)c1ccccc1 (stereo not given) | 16µM | n | n | u | n
COCCN1CCN(C(=O)c2cc(COc3ccc(F)c(F)c3)on2)CC1 | n | n | n | n | n
COc1cccc2sc(=NC(=O)CCS(=O)(=O)c3ccc(C)cc3)n(C)c12 | 21µM | n | n | u | n
CN(C)C(=S)Nc1cccc(C(F)(F)F)c1 | u | n | n | 25.9µM | n
O=c1cc(CCl)nc(Cc2c(Cl)cccc2Cl)[nH]1 | u | 26µM | 23µM | u | n
CC(Sc1ccc(S(=O)(=O)N(C)C)cn1)C(=O)NC1CCCC1 (stereo not given) | n | n | n | n | n
CCn1c(O)c(N=NC(=O)c2cccnc2)c2cc(Br)ccc21 | 23.1µM | n | n | u | n
CCN(CC(=O)Nc1ccccc1C(F)(F)F)C(=O)c1ccc2c(c1)NC(=O)C(C)S2 (stereo not given) | u | n | n | u | n
O=S(=O)(Cc1nnnn1-c1ccc(Br)cc1)c1ccccc1 | n | n | n | n | n
N#Cc1c[nH]n2c(NC3CCCC3)c(-c3ccc(Br)cc3)nc12 | 23.1µM | x | x | 18.4µM | x
O=C(NCc1ccccc1)c1cc(C2CCCN(C(=O)C3CC3)C2)on1 (stereo not given) | n | n | n | n | n
COc1ccc(-c2cc(C(=O)N3CCCCCC3)c3ccccc3n2)cc1 | u | n | n | u | n
COc1nc(C#N)nc(N2CCCCC2)n1 | 20µM | x | x | u | x
CC1=C(C(=O)NCc2cccc(Cl)c2)C2(CCCCCC2)OC1=O | 1.8µM | x | x | u | x
O=S(=O)(N(Cc1ccccc1)[C@@H](CO)Cc1ccccc1)N(Cc1ccccc1)[C@@H](CO)Cc1ccccc1 | 5.62µM | n | n | u | n
Cc1ccc(S(=O)(=O)N2CCN(C(=O)COC(=O)/C=C/c3ccc(OC(F)F)cc3)CC2)cc1 | 21µM | n | n | u | n
CCOc1ccc(-n2c(SCC(N)=O)nc3sc4c(c3c2=O)CCN(C)C4)cc1 | n | n | n | n | n
SMILES | TDP1 cell noCPT | HT1080 IDH1KD tx | HT1080NT lethal | TDP1 cell CPT | IL1B secr inh
Cc1ccc2nc(/C(C#N)=C/c3ccc(O)c(O)c3)[nH]c2c1 | 18µM | u | n | 18µM | n
CC(=O)Oc1ccc2ccc3ccc(C(C)=O)cc3c2c1 | 18µM | u | n | u | u
COc1ccc(-c2cc(C)no2)cc1S(=O)(=O)N1CCCCC1 | n | n | n | u | n
CCCNC(=O)C1(C)CCCN(C(=O)CN2C(=O)c3ccccc3C2=O)C1 (stereo not given) | n | n | n | n | n
Cc1ccccc1NC(=O)Cc1nc(-c2c[nH]c(C(=O)N3CCCC3)c2)cs1 | u | n | n | 18.4µM | n
COc1ccc(Nc2nc(N3CCN(S(=O)(=O)N(C)C)CC3)nc3ccccc23)cc1 | 8.2µM | n | n | 11.6µM | n
OC1(c2cccnc2)CCN(Cc2ccc3c(c2)CN(Cc2cccc4nccnc24)CCO3)CC1 | n | x | x | n[9.04 µM] | x
O=S(=O)(c1cccs1)N1CCN(c2ccc(O)cc2)CC1 | 2.6µM | u | n | 2.6µM | n
